Experimental data: PubChem BioAssay AID1159580 (chemical genetic matrix, 2015)
In all, about 5,500 compounds went through this assay and about 2,000 (36%) were called active. Not shown: some 18% with an inconclusive outcome. Cut-off read from the data, not from the text of the source: active = normalized growth mostly below about 0.91 (no sharp cut-off); inconclusive = no clear call, values can overlap the other calls; inactive = mostly above about 0.92. Some of the results follow.

Experiment: chemical genetic growth profiling, strain panel (AID 1159580);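 note: tested at 20 µM; growth read once vehicle control cultures reached saturation at 30 °C; 1 = growth at the plate median or of vehicle wells; lower values mean less growth of the strain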
Conditions: growth OD

Measured: normalized growth

O=C1CC(c2ccccc2)Oc2ccccc21 (configuration not stated)
inactive: S. cerevisiae deletion strains, locus YBR021W, strain FUR4, active compounds read low 0.97 | S. cerevisiae deletion strains, locus YBR229C, strain ROT2, active compounds read low 0.985 | S. cerevisiae deletion strains, locus YCL029C, strain bik1, active compounds read low 0.971 | S. cerevisiae deletion strains, locus YDL035C, strain GPR1, active compounds read low 1.02 | S. cerevisiae deletion strains, locus YDL074C, strain BRE1, active compounds read low 0.989 | S. cerevisiae deletion strains, locus YDL101C, strain DUN1, active compounds read low 0.996 | S. cerevisiae deletion strains, locus YDL185W, strain tfp1, active compounds read low 0.958 | S. cerevisiae deletion strains, locus YDL192W, strain arf1, active compounds read low 0.957 | S. cerevisiae deletion strains, locus YDR101C, strain arx1, active compounds read low 0.958 | S. cerevisiae deletion strains, locus YDR162C, strain NBP2, active compounds read low 1.02 | S. cerevisiae deletion strains, locus YDR318W, strain mcm21, active compounds read low 0.954 | S. cerevisiae deletion strains, locus YDR388W, active compounds read low 0.96 | S. cerevisiae deletion strains, locus YDR502C, strain sam2, active compounds read low 0.96 | S. cerevisiae deletion strains, locus YEL061C, strain CIN8, active compounds read low 0.976 | S. cerevisiae deletion strains, locus YER110C, active compounds read low 0.963 | S. cerevisiae deletion strains, locus YER155C, strain BEM2, active compounds read low 0.982 | S. cerevisiae deletion strains, locus YER167W, strain BCK2, active compounds read low 0.989 | S. cerevisiae deletion strains, locus YGL078C, strain dbp3, active compounds read low 0.96 | S. cerevisiae deletion strains, locus YGL086W, strain mad1, active compounds read low 0.974 | S. cerevisiae deletion strains, locus YGL248W, strain PDE1, active compounds read low 0.993 | S. cerevisiae deletion strains, locus YGR135W, strain pre9, active compounds read low 0.969 | S. cerevisiae deletion strains, locus YGR229C, strain SMI1, active compounds read low 0.985 | S. cerevisiae deletion strains, locus YGR252W, strain gcn5, active compounds read low 1.03 | S. cerevisiae deletion strains, locus YHR030C, strain SLT2, active compounds read low 0.982 | S. cerevisiae deletion strains, locus YHR079C, strain IRE1 (second series), active compounds read low 0.967 | S. cerevisiae deletion strains, locus YHR094C, strain hxt1, active compounds read low 0.972 | S. cerevisiae deletion strains, locus YHR129C, strain ARP1, active compounds read low 0.983 | S. cerevisiae deletion strains, locus YHR200W, strain rpn10, active compounds read low 0.961 | S. cerevisiae deletion strains, locus YIL066C, strain RNR3, active compounds read low 1 | S. cerevisiae deletion strains, locus YIL073C, strain SPO22, active compounds read low 1.05 | S. cerevisiae deletion strains, locus YIL125W, strain kgd1, active compounds read low 0.956 | S. cerevisiae deletion strains, locus YIR030C, strain dcg1, active compounds read low 0.977 | S. cerevisiae deletion strains, locus YJL095W, strain BCK1, active compounds read low 0.932 | S. cerevisiae deletion strains, locus YJL134W, strain LCB3, active compounds read low 0.983 | S. cerevisiae deletion strains, locus YJL168C, strain set2, active compounds read low 0.958 | S. cerevisiae deletion strains, locus YJL187C, strain SWE1 (second series), active compounds read low 1.02 | S. cerevisiae deletion strains, locus YJR043C, strain POL32, active compounds read low 0.958 | S. cerevisiae deletion strains, locus YKL009W, strain mrt4, active compounds read low 1.02 | S. cerevisiae deletion strains, locus YKL068W, active compounds read low 0.966 | S. cerevisiae deletion strains, locus YKL085W, strain MDH1 (second series), active compounds read low 0.972 | S. cerevisiae deletion strains, locus YKL085W, strain MDH1, active compounds read low 0.972 | S. cerevisiae deletion strains, locus YKR001C, strain vps1, active compounds read low 0.927 | S. cerevisiae deletion strains, locus YLR039C, strain RIC1, active compounds read low 0.956 | S. cerevisiae deletion strains, locus YLR058C, strain SHM2, active compounds read low 0.992 | S. cerevisiae deletion strains, locus YLR102C, strain apc9, active compounds read low 0.961 | S. cerevisiae deletion strains, locus YLR262C, strain YPT6, active compounds read low 0.971 | S. cerevisiae deletion strains, locus YLR268W, strain sec22, active compounds read low 0.962 | S. cerevisiae deletion strains, locus YLR330W, strain CHS5, active compounds read low 0.988 | S. cerevisiae deletion strains, locus YLR342W, strain FKS1 (second series), active compounds read low 0.944 | S. cerevisiae deletion strains, locus YLR371W, strain rom2, active compounds read low 0.961 | S. cerevisiae deletion strains, locus YLR418C, strain cdc73, active compounds read low 0.894 | S. cerevisiae deletion strains, locus YML016C, strain PPZ1, active compounds read low 0.974 | S. cerevisiae deletion strains, locus YML032C, strain rad52, active compounds read low 0.949 | S. cerevisiae deletion strains, locus YML124C, strain tub3, active compounds read low 0.95 | S. cerevisiae deletion strains, locus YMR078C, strain ctf18, active compounds read low 0.955 | S. cerevisiae deletion strains, locus YMR223W, strain ubp8, active compounds read low 0.961 | S. cerevisiae deletion strains, locus YMR307W, strain GAS1, active compounds read low 1.01 | S. cerevisiae deletion strains, locus YNL067W, strain RPL9B, active compounds read low 1.03 | S. cerevisiae deletion strains, locus YNL153C, strain GIM3, active compounds read low 1.01 | S. cerevisiae deletion strains, locus YNL233W, strain BNI4, active compounds read low 0.967 | S. cerevisiae deletion strains, locus YNL250W, strain rad50, active compounds read low 0.966 | S. cerevisiae deletion strains, locus YNL271C, strain bni1, active compounds read low 0.947 | S. cerevisiae deletion strains, locus YNL298W, strain CLA4, active compounds read low 0.971 | S. cerevisiae deletion strains, locus YNL307C, strain MCK1, active compounds read low 0.943 | S. cerevisiae deletion strains, locus YNR052C, strain pop2, active compounds read low 0.971 | S. cerevisiae deletion strains, locus YOL006C, strain TOP1, active compounds read low 0.932 | S. cerevisiae deletion strains, locus YOL012C, strain htz1 1 | S. cerevisiae deletion strains, locus YOL147C, strain pex11, active compounds read low 0.942 | S. cerevisiae deletion strains, locus YOR061W, strain CKA2, active compounds read low 0.989 | S. cerevisiae deletion strains, locus YOR069W, strain VPS5, active compounds read low 0.98 | S. cerevisiae deletion strains, locus YOR136W, strain idh2, active compounds read low 0.965 | S. cerevisiae deletion strains, locus YOR144C, strain elg1, active compounds read low 0.949 | S. cerevisiae deletion strains, locus YOR184W, strain ser1, active compounds read low 0.925 | S. cerevisiae deletion strains, locus YOR316C, strain cot1, active compounds read low 0.964 | S. cerevisiae deletion strains, locus YPL055C, strain LGE1, active compounds read low 1 | S. cerevisiae deletion strains, locus YPL241C, strain CIN2, active compounds read low 0.977 | S. cerevisiae deletion strains, locus YPR119W, strain clb2, active compounds read low 0.935 | S. cerevisiae deletion strains, locus YPR141C, strain kar3, active compounds read low 0.954 | S. cerevisiae deletion strains, locus YPR163C, strain tif3, active compounds read low 0.952 | S. cerevisiae deletion strains, locus YPR167C, strain met16, active compounds read low 1.01 | S. cerevisiae deletion strains, strain wtn01, active compounds read low 0.95 | S. cerevisiae strains, strain wild type, active compounds read low 0.988
